About 83,000 compounds went through this panel and 20% of them were active in at least one assay; those are over-represented in the sample as a whole.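 96-well plates, one dose, 48 hours. Percent growth reported; active if below 10.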 Active and inactive are the calls of the source.
Columns and labels:
Assay in all cases: NCI-60 one-dose screen, 48 h (100 = growth as untreated, 0 = no growth, -100 = all killed)
Conditions in all cases: 10 µM unless noted
[1] = test system: DU-145 prostate
[2] = test system: K-562 leukemia
[3] = test system: MALME-3M melanoma
[4] = test system: MDA-MB-231 breast
[5] = test system: RXF 393 renal
[6] = test system: SF-268 CNS
[7] = test system: SF-295 CNS
[8] = test system: SF-539 CNS
[9] = test system: UACC-257 melanoma
[10] = test system: HCT-15 colon
[11] = test system: HT29 colon
[12] = test system: SNB-75 CNS
[13] = test system: SNB-19 CNS
[14] = test system: U251 CNS
[15] = test system: PC-3 prostate
[16] = test system: SK-MEL-5 melanoma
[17] = test system: UACC-62 melanoma
[18] = test system: LOX IMVI melanoma
[19] = test system: SK-MEL-28 melanoma

Measured: growth

CC1(c2ccccc2)NC(=O)N(NC(=O)CSc2nc(-c3cccs3)nc3ccccc23)C1=O (centres undefined)
inactive: [1] 106% | [2] 88.8% | [3] 100% | [4] 90.9% | [5] 78.1% | [6] 97.8% | [7] 99.3% | [8] 95% | [9] 83.5% | [10] 91.2% | [11] 108% | [12] 96.4% | [13] 92.2% | [14] 94.6% | [15] 90.8% | [16] 85.2% | [17] 69% | [18] 95.9% | [19] 115%

O=C1/C(=C/c2ccc(Br)cc2)C=C(c2ccccc2)N1CCc1ccccc1
active: [7] -25.6% | [13] 6.97% | [14] 6.97%
inactive: [1] 54.1% | [2] 75.5% | [3] 50.5% | [4] 24.8% | [5] 31.5% | [6] 33.7% | [8] 36% | [9] 43.7% | [10] 69.7% | [11] 32.5% | [15] 22.1% | [16] 77.1% | [17] 46.6% | [18] 42.2% | [19] 70.2%

CC1OC(O[C@H]2/C=C/C=C/C=C/C=C/C=C/C=C/C=C/[C@H](C)[C@@H](O)[C@@H](C)[C@H](C)OC(=O)CC(O)CC(O)CCC(O)C(O)CC(O)C[C@]3(O)C[C@H](O)C(C(=O)O)C(C2)O3)C(O)[C@H](N)C1O (some centres undefined)
inactive: [2] 91.8% | [4] 58.7% | [7] 65% | [8] 17.2% | [10] 76.7% | [11] 36.8% | [12] 57.8% | [13] 40.2% | [16] 35.9%
active: [1] -29.9% | [3] -66% | [5] -64.4% | [6] -70.4% | [9] -76% | [14] -57.1% | [15] -54.6% | [17] -13% | [18] -12% | [19] -65.8%

CC(=O)[C@@H]1CC[C@]2(COS(=O)(=O)c3ccc(C)cc3)CC[C@]3(C)[C@H](CC[C@@H]4[C@@]5(C)CCCNC(C)(C)[C@@H]5CC[C@]43C)[C@@H]12
inactive: [1] 86.6% | [3] 88.1% | [4] 96.4% | [5] 63.9% | [6] 73.2% | [7] 101% | [8] 77.4% | [9] 49.9% | [10] 32% | [12] 83.2% | [13] 91.7% | [14] 61.8% | [15] 56.8% | [16] 76.2% | [17] 58.9% | [18] 14% | [19] 85.6%
active: [2] 2.27% | [11] 2.18%

COc1cc(-c2nn(-c3ccccc3)cc2-c2ccnc(NCCNS(=O)(=O)c3ccc(Cl)cc3)n2)ccc1Cl
inactive: [1] 50.7% | [2] 27.7% | [3] 70% | [4] 53.5% | [5] 34.9% | [6] 41.2% | [7] 30.6% | [8] 60.3% | [9] 34.8% | [10] 30.3% | [11] 11.3% | [13] 49.9% | [14] 28.4% | [15] 18.3% | [16] 32.6% | [17] 41% | [18] 32.3% | [19] 49.2%

C=CCSc1nc2ccccc2cc1/C=N/O
inactive: [1] 110% | [2] 92.3% | [3] 129% | [4] 97.6% | [5] 68.8% | [6] 90.8% | [7] 94.7% | [8] 104% | [9] 87.6% | [10] 95.8% | [11] 92.7% | [12] 58% | [13] 89.3% | [14] 86.6% | [15] 83.1% | [16] 96.3% | [17] 71.2% | [18] 85.9% | [19] 88%

COc1ccc2c(c1)C(=O)/C(=C/c1cccc(OCC(=O)Nc3nc(C)c(C)s3)c1)O2
active: [1] -76.3% | [2] -72.2% | [3] -58% | [4] -25.1% | [5] -57.2% | [6] -45.5% | [7] -82.7% | [8] -80.6% | [11] -82.2% | [12] -95.3% | [14] 0% | [15] -85.4% | [18] -63.9%
inactive: [9] 37% | [10] 12.3% | [13] 80.6% | [16] 40.4% | [17] 47.1% | [19] 11.2%

CCCCC1CCCCN1C(=O)OCC (centres undefined)
inactive: [1] 108% | [2] 107% | [3] 108% | [4] 107% | [5] 152% | [6] 106% | [7] 127% | [8] 99.7% | [9] 108% | [10] 103% | [11] 94.1% | [12] 97.8% | [13] 106% | [14] 96.1% | [15] 93.5% | [16] 111% | [17] 107% | [18] 101% | [19] 104%

COc1cc(/C=C/C(=O)c2c(C)nc3ccccc3c2/C=C/c2ccc(C)cc2)cc(OC)c1OC
active: [5] 3.96% | [10] -19.4% | [18] -22.8%
inactive: [1] 14.7% | [2] 12% | [3] 39.5% | [4] 16.6% | [6] 44.7% | [7] 38.8% | [8] 19.5% | [9] 43.8% | [11] 14% | [12] 22.7% | [13] 40.1% | [14] 20.9% | [15] 25.8% | [16] 26% | [17] 25.6% | [19] 20.3%

O=c1[nH]nc(-c2ccccc2)c2c(-c3ccccc3)onc12
inactive: [1] 25.1% | [3] 37.2% | [4] 50.3% | [5] 12.3% | [6] 42% | [7] 35.7% | [9] 71.2% | [10] 32.2% | [11] 22.2% | [13] 49.9% | [14] 30.6% | [15] 26.6% | [16] 11% | [17] 34% | [18] 49.6% | [19] 69.8%
active: [2] 9.89% | [8] 0.0732% | [12] -5.82%

COc1ccc(N=Nc2ccc(O)c(=O)cc2)cc1
inactive: [1] 19.3% | [4] 17.5% | [5] 29.7% | [6] 22.3% | [7] 10.2% | [10] 16.4% | [11] 33.1% | [13] 15.1% | [14] 12.8% | [15] 36.6%
active: [2] 2.95% | [3] 9.91% | [8] -5.77% | [9] 7.51% | [12] 8.47% | [16] -23.3% | [17] -54% | [18] -38.8% | [19] 5.78%

CCOC(=O)c1ccc(N2NC(=O)/C(=C/c3ccc([N+](=O)[O-])o3)C2=O)cc1
inactive: [1] 113% | [2] 114% | [3] 105% | [4] 133% | [5] 44% | [6] 99.8% | [7] 118% | [8] 108% | [9] 90.7% | [10] 96.6% | [11] 114% | [12] 99.9% | [13] 115% | [14] 108% | [15] 79.2% | [16] 108% | [17] 112% | [18] 91.6% | [19] 108%

Cc1ccc(C(=O)CSc2nc(-c3ccc(Br)cc3)c(C#N)c(=O)[nH]2)cc1
inactive: [1] 104% | [2] 53.3% | [3] 93% | [4] 96.4% | [5] 99.1% | [6] 97.5% | [7] 106% | [8] 94.8% | [9] 98.7% | [10] 105% | [11] 93.9% | [12] 64.5% | [14] 105% | [15] 90.9% | [16] 97.2% | [17] 97.1% | [18] 98% | [19] 101%
